Molecules are shown by their SMILES. Screen size: about 69,000 compounds; about 8,600 (12%) showed an effect of 50% or more. For the sample, strong results were picked, then their nearest neighbours and some compounds at random.

In ChEMBL document CHEMBL4513216, “Probing the Open Global Health Chemical Diversity Library for Multistage-Active Starting Points for Next-Generation Antimalarials” (ACS Infect Dis, 2020) one finds INHIBITION data, which are given here for 69 compounds.

This assay relates to Plasmodium berghei. Description: Screen against P. berghei liver stage (PbLuc), transformed with Luciferase, at 10uM. In kind it is functional, HepG2. The settings on record: tested at 10 uM.
Take `COc1cc(C(=O)N(C2CC2)C2CC(=O)NC2=O)ccc1C` (centres undefined): the INHIBITION stood at 31%.

As to `CS(=O)(=O)N[C@@H]1CCO[C@]2(CCN(C(=O)C3=CCCC3)C2)C1`, the INHIBITION is recorded as 21%. On to `Cc1nc(C)n(CC2CCCN2CC(=O)Nc2ccncc2)n1` (centres undefined), for which the INHIBITION is on record as 25.4%.

Take `C1CCC(CNC2CCCN(Cc3noc(C4CC4)n3)C2)C1` (centres undefined): the INHIBITION was 7.43%. On to `CCC(NC(=O)c1cc(CC(C)C)nn1C)c1ccnn1C` (centres undefined), for which the INHIBITION is -18.2%. On to `CC1=N[C@@]2(CC[C@@H]3CN(C(=O)NCc4cccc(F)c4)C[C@@H]32)C(=O)N1`, for which the INHIBITION is 75.4%. `Cc1ccc(CNCc2nnc3n2CCCC3C(F)(F)F)o1` (centres undefined): the INHIBITION is 4.92%. Turning to `O=C(C1CC1)N1CCC[C@]2(C[C@@H](OCc3ccncc3)CO2)C1`, the INHIBITION was 10.5%. In the case of `CN1CCC(N(C)CCC(=O)N2CCC(CCc3ccccc3)CC2)C1` (centres undefined), the INHIBITION turned out to be 74.3%. With `Cc1ccc(-c2nnc(CN3CCn4c(nnc4C4CC4)C3)o2)cc1`, the INHIBITION stood at 52.3%.

On to `Cn1ncc(Cl)c1C(=O)NCCN1CCC(O)(c2ccc(F)cc2)CC1`, for which the INHIBITION worked out at 6.3%. In the case of `O=C(CC1CCCO1)N1CCCN(c2cccnn2)CC1` (centres undefined), the INHIBITION came out at 7.12%.

Consider `c1cnc(N2CCO[C@H]3CN(CC4CCCC4)C[C@H]32)cn1`, for which the INHIBITION is 42.1%. Turning to `CCOCc1ncn2c1CN(S(=O)(=O)c1ccc(C)cc1)CC2`, the INHIBITION was determined as -51.9%.

`Cc1cc(CN2CC[C@H]3C[C@H](C(=O)N(C)C)O[C@@H]3C2)no1`: the INHIBITION was determined as 23.9%. On to `COCCCNS(=O)(=O)c1ccc(N2CCCCS2(=O)=O)cc1`, for which the INHIBITION came to 73.4%.

On to `Cc1nnc([C@H]2C[C@@H]3CCN(Cc4cc(C)on4)C[C@H]3O2)[nH]1`, for which the INHIBITION is 35.8%. For `Cc1nn(C)c2nc(N3CCNC(=O)C3Cc3ccccc3)sc12` (centres undefined), the INHIBITION was 32.3%.

Take `COc1ccc(C)cc1C(C)NCc1cnnn1C` (centres undefined): the INHIBITION worked out at 0.818%.

`COc1ccc(OC)c(C2CC(=O)Nc3nc(N4CCOCC4)sc32)c1` (centres undefined): the INHIBITION is on record as 7.66%. For `CNC(=O)c1cccc(NC(=O)c2ccnc(N(C)C)c2)c1C` the value was 53.9%; for `COC(=O)C1CCCCN1C(=O)c1cn(C/C=C/c2ccccc2)nn1` (centres undefined), 9.79%.

With `CCOC(=O)c1c(NC(=O)CN2CCN(C(C)=O)CC2)sc2c1CCC2`, the INHIBITION came to 14.2%. For `O=C(CN1CCCCC1)Nc1cc(C(F)(F)F)ccc1-n1cccc1` the value was 9%; for `Cc1cnc(CN(C)C2CCN(CCn3cc(C#N)cn3)C2)o1` (centres undefined), 44.8%. For the compound `Cc1nc(CN2C(=O)C[C@H]3[C@H]2CCN3C2CCOC2)cs1` (some centres undefined), the INHIBITION was -43.1%.

For `Cc1cnc(N2C(=O)CSC2c2ccc(F)cc2)s1` (centres undefined), the INHIBITION was found to be 44.8%. `Cc1noc(C(C)C)c1C(=O)NCCCN1CCNCC1`: the INHIBITION is recorded as -18%. For `CCn1ncc2c1CCCC2NCc1ccc(OC)c(C)c1` (centres undefined), the INHIBITION is recorded as 38%. Take `COCCN1CCC2(CC1)CC(COC)N(c1ncccn1)C2` (centres undefined): the INHIBITION is reported as 23.5%. Take `CN(C(=O)Cc1ccccc1F)C1CCN(c2ccccn2)CC1`: the INHIBITION is recorded as 52.3%.

Consider `CC1(C)CC(N(Cc2cccnc2)Cc2cccc(F)c2)CC(C)(C)N1`, for which the INHIBITION was determined as 75.3%. Take `CC(C)CN1CCC(NC(C)c2ccccc2-n2cccn2)CC1` (centres undefined): the INHIBITION is 89.1%. As to `COCCN1CCO[C@@H]2CN(C(=O)Cc3ccccc3)CC[C@@H]2C1`, the INHIBITION is reported as 18.5%. Regarding `OCCN1CCC(Cc2nccs2)CC1`, the INHIBITION is on record as 13.955%. For `O=C(c1c[nH]cn1)N1CCC(F)(F)C2(CCN(c3ncccn3)C2)C1` (centres undefined) the value was 2.41%; for `COc1cc(F)c(NC(=O)N(C)CCNC(=O)N(C)C)cc1F`, 36.3%; for `COc1ccc(C(C)NC(=O)Cn2ccc(=O)n(C)c2=O)cc1OC` (centres undefined), 31.9%. Turning to `Cn1cc(CC(=O)N2CCC(Nc3cccnn3)CC2)c2ccccc21`, the INHIBITION was 66.8%.

For the compound `Cc1ccc(C(=O)N2CCn3cc(CN4CCCCC4)nc3C2)o1`, the INHIBITION amounted to 17.4%.

As to `COCc1cc(O)nc(C2CCCN(Cc3ccc(OC)cc3)C2)n1` (centres undefined), the INHIBITION came out at 61.9%. For `CCc1cnc(CN(C)C(=O)NC2CCN(CC3CC3)C2)s1` (centres undefined) the value was 39.2%; for `N#CCCN(C(=O)CN1CCCC1C1CCCCC1)c1ccccc1` (centres undefined), 5.14%. For `Cn1c(Cn2ccnc2)nnc1C1CCN(C(=O)c2ccoc2)CC1`, the INHIBITION was -62.8%.

In the case of `CC(C)n1cc(CN2CCCN(C(=O)c3cccn3C)CC2)cn1`, the INHIBITION was 34.6%. In the case of `O=C1CNc2ncnc(N3CCN(Cc4ccccc4)CC3)c2N1`, the INHIBITION was determined as 30%. For the compound `Cc1cccc(OC2CN(C(=O)C3CC(=O)N(C(C)(C)C)C3)C2)c1` (centres undefined), the INHIBITION is 25.5%. With `CC(C)(C)c1n[nH]c(C2CN(C(=O)c3cnc[nH]3)CCO2)n1` (centres undefined), the INHIBITION was -42.1%.

With `Cc1ncc(CN2CCC(O)(c3ccccc3F)CC2)cn1`, the INHIBITION is given as -4.675%.

Take `Cc1ncc(-c2ccnc(NCCc3ccc(F)cc3)n2)c(=O)[nH]1`: the INHIBITION stood at 72.3%. With `Cc1cc(C2CCC2)nc(N2CC(n3cccn3)C2)n1`, the INHIBITION is reported as -9.91%. `Cc1ccc(NC2CCN(C(=O)CCc3ccsc3)CC2)nn1`: the INHIBITION came out at -59.4%. In the case of `CN(C)CCN(Cc1cccc(C(F)(F)F)c1)C(=O)c1cc[nH]n1`, the INHIBITION is on record as 22.4%.

Consider `CN(C)Cc1cnc2n1CCN(C(=O)NC1CCCC1)CC2`, for which the INHIBITION is 43.8%. `CC(=O)N1N=C(COc2ccc(C)cc2)OC1c1ccc(N(C)C)cc1` (centres undefined): the INHIBITION was 11.9%.

With `O=C(Nc1cccc(CNCc2ccccn2)c1)C1CCCC1`, the INHIBITION is recorded as -0.65%. Consider `CC(=Cc1ccccc1)CNCc1cccc(C(N)=O)c1`, for which the INHIBITION is 4.3%. For `Cn1cc(NC(=O)NCc2ccsc2)ccc1=O` the value was 16.1%. For `CCOCC1CC2(CCN(C(=O)c3ccc4ccccc4n3)CC2)CO1` (centres undefined), the INHIBITION is listed as -33.9%. Turning to `Cc1cccc(CN2CC[C@@H]3[C@@H]2CCN3Cc2cccs2)n1`, the INHIBITION amounted to 33.1%. As for `CCc1ccc(C2COCCN2C(=O)Nc2cc(C)on2)o1` (centres undefined), the INHIBITION is -107%.

In the case of `COCCn1ccc(=O)c(OCC(=O)Nc2ccc(OC)c(Cl)c2)c1C`, the INHIBITION came to -38%. With `O=C(COCc1ccccc1)N1CCCC1c1noc(C2CC2)n1` (centres undefined), the INHIBITION was found to be 7.27%. Take `CCCSc1ncc(-c2nccn2CCC(N)=O)cn1`: the INHIBITION was determined as 53.3%. For `Cn1cc(N2CC3(CCN(Cc4nccn4C)C3)CC2=O)cn1` (centres undefined) the value was 14.8%; for `CC(CN1CCOC1=O)NC(=O)c1cccc(C#N)c1` (centres undefined), 42.1%; for `CCc1csc(C2CCCN(C(=O)c3cnc[nH]3)C2)n1` (centres undefined), 10%. For `O=C1CC(c2cccnc2)C2(CCN(C(=O)c3ccncc3)CC2)N1` (centres undefined) the value was 33.5%; for `CC(=O)N1C[C@H](c2cc(O)nc(C)n2)[C@@H](c2ccccc2F)C1`, 12.45%.
